# The panel holds about 83,000 compounds, 20% with a hit somewhere; the sample as a whole holds those more often.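 A percent growth of 40 corresponds to 60% growth inhibition; 0 means no net growth; -100 means all cells died. Active threshold: below 10.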 Values without a mark were called inactive. The source made the active and inactive calls.
# Tests used:
# Experiment in all cases: NCI-60 one-dose screen, 48 h (100 = growth as untreated, 0 = no growth, -100 = all killed)
# Settings in all cases: 10 µM unless noted
# HCT-15 colon = system: HCT-15 colon
# HT29 colon = system: HT29 colon
# SNB-75 CNS = system: SNB-75 CNS
# SNB-19 CNS = system: SNB-19 CNS
# U251 CNS = system: U251 CNS
# PC-3 prostate = system: PC-3 prostate
# SK-MEL-5 melanoma = system: SK-MEL-5 melanoma
# UACC-62 melanoma = system: UACC-62 melanoma
# SK-MEL-28 melanoma = system: SK-MEL-28 melanoma
# LOX IMVI melanoma = system: LOX IMVI melanoma
SMILES,growth (HCT-15 colon),growth (HT29 colon),growth (SNB-75 CNS),growth (SNB-19 CNS),growth (U251 CNS),growth (PC-3 prostate),growth (SK-MEL-5 melanoma),growth (UACC-62 melanoma),growth (SK-MEL-28 melanoma),growth (LOX IMVI melanoma)
CCc1c(C(=O)Nc2ccc3ccccc3c2)[nH]c(C)c1C(C)=O,79.1%,93.7%,84.4%,110%,98.3%,74%,77.4%,87.2%,97.8%,–
CCN(CC)CCCNc1nc(C)cc(Nc2ccc3nc(C)cc(N)c3c2)n1,105%,92.5%,90.9%,108%,100%,76%,112%,117%,111%,–
CN(C)c1ccc(C2CC(c3ccccc3)=NN2/C=C2\SC(=O)NC2=O)cc1 (configuration not stated),85.9%,108%,83.6%,87.6%,103%,91.3%,78.8%,90.7%,91.1%,–
CC[C@]1(O)C[C@@H]2CN(Cc3c([nH]c4ccccc34)[C@@](C(=O)OC)(c3cc4c(cc3OC)N(C)[C@H]3[C@@](O)(C(=O)OC)[C@H](OC(C)=O)[C@]5(CC)[C@@H]6C[C@@H]6CN6CC[C@]43[C@@H]65)C2)C1,60.7%,-2.26% (active),10.1%,51.7%,6.95% (active),14%,2.99% (active),34%,64.4%,–
O=C1Nc2cc(Cl)ccc2/C1=C/c1ccc(N2CCOCC2)s1,112%,97.3%,101%,86.6%,96.7%,92.5%,104%,103%,114%,–
O=[N+]([O-])c1ccc(S(=O)(=O)N2CCN(c3ccnc4cc(Cl)ccc34)CC2)c([N+](=O)[O-])c1,66.6%,93.5%,73.8%,98.2%,93.9%,95.1%,98.8%,81.8%,108%,32%
Nc1ccccc1C#C/C=C\C#Cc1cccc(O)c1,44.1%,76.2%,42.8%,88.4%,43%,64.2%,34%,23.8%,81.7%,–
COc1ccc(OC)c(NC(=O)c2cc(S(=O)(=O)N3CCc4ccccc43)ccc2OC)c1,107%,76.7%,85.1%,75.9%,92.1%,88.5%,67.6%,79.2%,131%,–
O=C(Nc1cc(C(F)(F)F)cc(C(F)(F)F)c1)Nc1ccc(OCc2nnc(-c3ccc(Cl)cc3)o2)c(F)c1,13.6%,10.8%,14.8%,23%,1.55% (active),3.89% (active),-29.6% (active),27.7%,28.8%,3.82% (active)
COC(=O)c1ccc2nc(-c3cc4ccccc4n3C)n(CCCCOc3cc4c(cc3OC)C(=O)N3CCC[C@H]3C=N4)c2c1,-19% (active),-53.7% (active),-79.5% (active),11.3%,1.02% (active),-6.81% (active),-75.6% (active),-95.9% (active),-57.1% (active),–
COc1cc(OC)c(C(=O)/C=C/c2cccc(C(F)(F)F)c2)c(OC)c1,6.82% (active),3.81% (active),19.2%,14.2%,9.44% (active),41.9%,13.2%,-12.1% (active),39.1%,–
COc1cc2nc(N3CCC[C@@H](NC4=CC(=O)c5ccccc5C4=O)C3)nc(N)c2cc1OC,-67.2% (active),-59.8% (active),-92.3% (active),-49.7% (active),-89.3% (active),23%,94%,87.8%,109%,–
COc1ccc(/C=c2\sc3n(c2=O)C2C(NN=3)N(C)C(=O)N2C)cc1 (configuration not stated),28.5%,8.76% (active),-20.5% (active),33.9%,29.3%,25.4%,6.02% (active),41.9%,54.7%,–
COc1ccc(-c2nnc(COc3ccc(NS(=O)(=O)c4ccc(OC)cc4)cc3F)o2)cc1,85.1%,91.1%,77.4%,84%,82.2%,56.3%,43.9%,64.8%,97%,–
COc1ccc(/C(=N\O)c2cc(OC)c(OC)c(OC)c2)c(OC)c1N,11.3%,4.28% (active),-8.55% (active),32.8%,18.3%,20.9%,11.3%,30%,59.3%,–
CCC(c1ccc(OC)cc1)C(CC)c1ccc(OCC[N+](C)(C)C)cc1 (configuration not stated),91.5%,28.4%,40%,19.3%,18.9%,45.3%,15.4%,30.3%,45.1%,–
CCN1C(=O)N(CC)C2Nn3c(s/c(=C\c4cccc(F)c4)c3=O)=NC21 (configuration not stated),56.6%,39.1%,6.29% (active),80.7%,73.2%,52.9%,42.6%,67.7%,75.6%,–
COc1cc(OC)c(C(=O)/C=C/c2ccc(C#N)cc2)c(OC)c1,9.66% (active),3.67% (active),14.1%,16.7%,12.6%,37.4%,8.04% (active),26.5%,39.2%,6.31% (active)
COc1ccc(/C=C2\CCCC3=C2NC(C)=NC3c2ccc(OC)c(OC)c2)cc1OC (configuration not stated),-61.7% (active),-2.36% (active),35.2%,60.4%,18.3%,32%,6.23% (active),10.9%,23%,–
Cc1cccc2cc(/C=C/C(=O)/C=C/c3ccc(Cl)cc3)c(=O)[nH]c12,43.6%,7.76% (active),79.7%,49.5%,10.6%,33.8%,91.2%,30.4%,75.4%,–
CC(=O)OCC1OC(OCC2OC(OC(C)=O)C(OC(C)=O)C(OC(C)=O)C2OC(C)=O)C(OC(C)=O)C(OC(C)=O)C1OC(C)=O (configuration not stated),96.7%,103%,92.8%,100%,92%,93.5%,94.2%,92.2%,104%,–

# From PubChem BioAssay (NCI)
